# From the supplement of paper PMC12632987
# B1: uchl1_2_7524 (protein)
# chain: KTVFVGALVTLEAEDKETGKVYRYRRNLIGTESAIEALAKEVKELVLNFKEAVGLPVKATVHIVASREEVLKKAVEEFEKMAKELAKEGIEVEITSELTK
# B2: uchl1_2_7527 (protein)
# chain: KSKFVGVKVTLTAYNEETGKTYVSTRTLILSESGIENLSKEILDLVERFKQVNGDNIEVDIKAVSTDEEALEKAKKELEKAKKELEAKGVKVNITYELVK
# B3: uchl1_2_7532 (protein)
# chain: ESVFVGVLVTITSRNEATGETKVARRTLIALESNIEALMEEVKELVLAFKEEHGGKTEVKIEVYATREEVAKRAREVAEKMKEELEAAGIDATVEVKLVK
# B4: uchl1_2_7525 (protein)
# chain: KTVFVGALLTLTSVDEETGEVYRYRRTLIGTASAIEALAREVEELVLNFRDDVGLPVDAEVHLVASDEETLRRAREAFEKMAERLAEEGITVTITSEVAR
# B5: uchl1_2_7530 (protein)
# chain: KAEFVGALLTLTARDAETGETFRSRRTLIGTADAIEALMAEIEELALRFQADVGVPVTADIHVVVSNEETAERVREALARMAERLAAEGITVNVTVTVVR
# B6: uchl1_2_7534 (protein)
# chain: KTVFVGVKVTVTVTDPATGKTTTTTRTFIGTADSVDALADAVTDYILRVKADSKADVAAAVTVYSTDKAVVDRAVAALNARVPELAAAGVTVTVTGTVVK
# B7: uchl1_2_7531 (protein)
# chain: KKKTQFVGVLVTVRATRDGRELVARRTFIATESSIDALMAEVERYVRDFVAAAGTPARVAIRAVVSTEETGARVAAALAALAERLAPLAEEIEVTVEVRR
# B8: uchl1_2_7520 (protein)
# chain: KARFVGVLVDMTSTDPETGKTYRSRRNYIGTESAIPAMMAEVKEDVLNFQKNVGLPVKVDLHIVADTQEALDAAKAEAEKMAAELAKEGATVTISGEVAE
# B9: uchl1_2_7537 (protein)
# chain: KTRFVGVKVDIEARNEETGEVFRARRTLIGTADSIPAMAEEVERLVLEFQRRTGVPVRVEVHVYASDEETARLAREEFEKMAERLRKEGIEVRVEVTVVE
# B10: uchl1_2_7519 (protein)
# chain: KTVIVGVLVDMRAYDPETGREYRARHTLIGTETAIEAMVEEIRERILAFRDDVGVPVEVDLHIVSSREEVARRLEALLKEMAAELAPEGVTVRISVTVTK
# B11: uchl1_2_7533 (protein)
# chain: KTVFVGVRVTITSRNPETGEVRRAVRTFIFTESSLEALTEEIRELALAFKADHGGATTVRIEAVATREEVAERLRELLERLAEELAAEGIEVEIEVTVVK
# B12: uchl1_2_7535 (protein)
# chain: KTKFVGVLVTLTATDAETGEVKTSRRTFIGTEDSVEALADEVKDYILDYKKDSGKAVKADIKIYSTDEEVVKKLEALLKEKEPELKAAGIEVNITGEVVK
# B13: uchl1_2_7529 (protein)
# chain: KTQFVGALVTMTATDPKTGKTYRARRILIGTADGIPAMMEEIEELALEFQKQTGVPVTVNVTVHVSKEEVAEEVKKKLEELKKRLAEKGITFTYEVIVHK
# B14: uchl1_2_7526 (protein)
# chain: KTKFVGVLVTLTSYNEETGKTYVSRRTLILSESGIEKLSEEILELVDRFKQVNGDNIKVKIHVVSTDEEALEKAKEKVEEAKEELEKRGVEVEVEYELVK
# B15: uchl1_2_7536 (protein)
# chain: KTKFVGARVEIEAVDPETGKRYRSRRTLIGTASAIEAMAEEVRRLVLAFKEDVKAPVTVRVTVYASDEETAAKARAAFERMAAELAAEGITVEVEVVLVK
# B16: uchl1_2_7521 (protein)
# chain: KAEFVGVLVDMTSTDPETGKTYRYRRNYIGTASAIPAMMAEVERDVLNFQENVGLPVDVALHIVASTEAALEAARAEAKKMAARLAAKGAKVTITGEVAK
# Target: UCHL1, P09936
# Assay: median log2 fold change of GCK-ALFA target abundance (FLAG IP / Myc IP barcode read proportion) (log2 ratio); each designed protein is fused to an ALFA-tag nanobody in HEK293 cells to bring the named protein to FLAG-tagged glucokinase (GCK); Myc marks an untargeted standard; higher = target protein stabilised (more abundant)
# Conditions: target protein: 3xFLAG-MCP-GCK-ALFA reporter; HEK293 landing pad (RPLP)
# Procedure, shortened: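 Binders fused to an ALFA nanobody were recombined as a library into HEK293 landing-pad cells, which were induced with 2 μg mL^−1 doxycycline and then transfected to express a FLAG-tagged target and a Myc-tagged standard. After 48 h, circular RNA barcodes recovered by anti-FLAG and anti-Myc immunoprecipitation of lysates were reverse transcribed, amplified and sequenced. Each binder's target abundance is the median log2 ratio of FLAG to Myc barcode read proportions, from barcodes present at ≥10^−7 in both replicates, binders carrying ≥3 barcodes per replicate, a 10^−6 pseudocount and pooled replicates.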
# Chain of UCHL1, P09936 (P09936 whole entry, looked up, the tested form may be a part): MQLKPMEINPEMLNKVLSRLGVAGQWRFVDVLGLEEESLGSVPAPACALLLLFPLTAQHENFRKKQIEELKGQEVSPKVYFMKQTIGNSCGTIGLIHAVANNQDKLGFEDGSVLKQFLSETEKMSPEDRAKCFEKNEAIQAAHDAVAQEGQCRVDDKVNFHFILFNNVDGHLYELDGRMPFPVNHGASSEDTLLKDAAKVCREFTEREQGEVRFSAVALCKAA
row,Binder,median log2 fold change
1,B1,-0.455
2,B2,-0.63
3,B3,-0.231
4,B4,0.0632
5,B5,-0.378
6,B6,0.287
7,B7,-0.524
8,B8,-1.27
9,B9,-0.302
10,B10,-0.204
11,B11,-0.457
12,B12,-0.112
13,B13,-0.784
14,B14,-0.696
15,B15,-0.837
16,B16,-1.03
